# Laboratory results reported in the supplement of paper PMC9135407.
# Structures can show the parent of a compound that is named as a salt.
# Test system: primary human hepatic stellate cells (donor 1)
# Test: PSMB2 reference mRNA level vs DMSO (fold); higher = more PSMB2 expression
# Settings: 48 h
# Procedure: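 Secondary qRT-PCR screen in primary human HSCs (donor 1), 384-well plates, with compounds dispensed in quadruplicate and incubated for 48 h. Cells-to-CT lysates were used for multiplexed TaqMan qPCR of ACTA2 or COL1A1 with PSMB2 as reference. Fold changes versus DMSO come from a linear model (Ct_gene ~ Ct_PSMB2 + plate + chemical). A hit is defined as COL1A1 and ACTA2 FC <0.5 (FDR <0.05) with PSMB2 between 0.2 and 2.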
row,Compound,PSMB2 reference mRNA level
1,CCN(CC)CCO[C@H]1CC[C@@]2(C)C(=CC[C@@H]3[C@@H]2CC[C@]2(C)C(=O)CC[C@@H]32)C1 (33.3333 µM),0.278
2,C[C@]12CC[C@H](O)C[C@H]1CC[C@@H]1[C@@H]2CC[C@]2(C)[C@@H](C3=CC(=O)OC3)CC[C@]12O [Digitoxigenin] (33.3333 µM),0.954
3,O=C1C2CCN(CC2)C1(CO)CO (90 µM),0.115
4,CCCCCCCCCCCCCC(=O)O[C@@H]1[C@@H](C)[C@@]2(O)[C@@H](C=C(CO)C[C@]3(O)C(=O)C(C)=C[C@@H]23)[C@@H]2C(C)(C)[C@]12OC(C)=O [Phorbol 12-myristate 13-acetate] (27.0333 µM),0.829
5,CC1=C(O)C(=O)C=C2C1=CC=C1[C@@]2(C)CC[C@@]2(C)[C@@H]3C[C@](C)(C(=O)O)CC[C@]3(C)CC[C@]12C [Celastrol] (3.33333 µM),0.633
6,CO[C@H]1CC[C@@H](O[C@H]2C[C@H]([C@]3(C)CC[C@]4(C[C@H](O)[C@@H](C)[C@@H]([C@@H](C)/C=C(\C)C(=O)[C@H](C)C[C@H](C)C(=O)O)O4)O3)O[C@]3(O[C@@H]([C@H]4O[C@@](O)(CO)[C@H](C)C[C@@H]4C)C[C@@H]3C)[C@@H]2C)O[C@@H]1C [Nanchangmycin] (11.1 µM),0.936
7,Fc1cc(F)c2c(c1)[C@H]1C=CC[C@H]1C(c1cccnc1)N2 (some centres undefined) [Golgicide A] (33.3333 µM),0.431
8,"CN(C(=O)Cc1ccc(Cl)c(Cl)c1)[C@H](CN1CCCC1)c1ccccc1 [ICI-199,441 hydrochloride] (33.3333 µM)",0.128
9,O=[N+]([O-])/C=C/c1ccc2c(c1)OCO2 (3.7 µM),1
10,C[C@H](N)Cn1ccc2cc(F)c(Cl)cc21 [Ro 60-0175 fumarate] (33.3333 µM),0.297
11,CC(C(=O)OC1CC2CCC(C1)N2C)c1ccc(Br)cc1 (centres undefined) [PG-9 maleate] (33.3333 µM),1.01
12,CC1=NCCc2c1[nH]c1cc(O)ccc21 [Harmalol hydrochloride dihydrate] (24.4333 µM),0.715
13,CC[C@H]1CN2CCc3cc(OC)c(OC)cc3[C@@H]2C[C@@H]1C[C@H]1NCCc2cc(OC)c(OC)cc21 [Emetine] (12.0333 µM),0.628
14,COc1ccc2[nH]cc(C3=CCNCC3)c2c1 (33.3333 µM),1.01
15,C[C@@H]1O[C@@H](O[C@H]2C[C@@H](O)[C@]3(CO)[C@H]4[C@H](O)C[C@]5(C)[C@@H](C6=CC(=O)OC6)CC[C@]5(O)[C@@H]4CC[C@]3(O)C2)[C@H](O)[C@H](O)[C@H]1O [Ouabain] (33.3333 µM),1.24
16,CN1[C@@H]2CC[C@H]1C[C@@H](OC(c1ccc(F)cc1)c1ccc(F)cc1)C2 [3 α-Bis-(4-fluorophenyl) methoxytropane hydrochloride] (33.3333 µM),0.247
17,O=c1[nH]c2ccccc2n1C1CCN(CCCC(c2ccc(F)cc2)c2ccc(F)cc2)CC1 [Pimozide] (33.3333 µM),0.0111
18,CC1=C(CC/C(C)=C/CCC2=CC[C@H](C3=CC(=O)O[C@H]3O)O[C@H]2O)C(C)(C)CCC1 [Manoalide] (40 µM),1.84
19,COc1ccc2c(c[n+](C)c3c4cc5c(cc4ccc23)OCO5)c1OC (6.66667 µM),0.187
